Measured values as given in PubChem BioAssay (EPA / NIEHS).
Results filed as inconclusive are left out. The source made the active and inactive calls. How the source made its calls, unless noted: active means hit-call score of the fitted dose curve at least 0.9, where 1 is the maximum; inactive means score below 0.9.

Columns and labels:
[1] = molecular target: Hypoxia-inducible factor 1-alpha (Homo sapiens) (UniProt Q16665); test: ATG_HIF1a_CIS: Attagene CIS-FACTORIAL HepG2 Assay for human Hypoxia Inducible Factor 1 (HIF1A) (AID 2282951); conditions: HepG2 Attagene cis-factorial HIF1a reporter transcription; actives raise or lower the signal
Method in brief: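 HepG2 cells transiently transfected with multiple cis-regulated reporter transcription units measure endogenous transcription factor activity. After 24 h exposure, reporter mRNA is quantified by RT-PCR with 6-FAM labelling, HpaI digestion and capillary electrophoresis. Bidirectional fitting against DMSO.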

[2] = molecular target: Hepatocyte nuclear factor 6 (Homo sapiens) (UniProt Q9UBC0); test: ATG_HNF6_CIS: Attagene CIS-FACTORIAL HepG2 Assay for human Hepatocyte Nuclear Factor 6 (HNF6) (AID 2282952); conditions: HepG2 Attagene cis-factorial HNF6 reporter transcription; actives raise or lower the signal
Method in brief: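 Reporter mRNA induction or loss in HepG2 after 24 h exposure; transient cis-MRTU transfection; fragments quantified by capillary electrophoresis; bidirectional analysis, DMSO as negative control.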

[3] = molecular target: Heat shock factor protein 1 (Homo sapiens) (UniProt Q00613); test: ATG_HSE_CIS: Attagene CIS-FACTORIAL HepG2 Assay for human Heat Shock Transcription Factor 1 (HSE) (AID 2282953); conditions: HepG2 HSE cis-reporter, Attagene RNA transcription; actives raise or lower the signal
Method in brief: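 Reporter mRNA induction in HepG2 is measured 24 h after dosing, using transiently transfected multiplexed cis-regulated reporter units. Signal comes from capillary electrophoresis of labelled RT-PCR products, with DMSO as negative control.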

[4] = molecular target: Paired box protein Pax-6 (Homo sapiens) (UniProt P26367); test: ATG_Pax6_CIS: Attagene CIS-FACTORIAL HepG2 Assay for human Paired Box 6 (PAX6) (AID 2282956); conditions: HepG2 CIS-FACTORIAL PAX6 reporter transcription, RNA readout; actives raise or lower the signal
Method in brief: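 After twenty-four hours of chemical exposure, transfected HepG2 cells are harvested for RNA. Cis-promoter reporter transcripts are amplified, fluorescently labelled and sized by capillary electrophoresis, with gain and loss of signal scored against DMSO.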

[5] = ATG_PXRE_CIS: Attagene CIS-FACTORIAL HepG2 Assay for human Pregnane X Receptor Element (PXRE) (AID 2282957); conditions: HepG2 Attagene CIS-FACTORIAL PXRE reporter, mRNA; actives raise or lower the signal
Method in brief: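 Transiently transfected HepG2 cells were dosed and incubated for 24 h. RNA was then isolated, DNase-treated, reverse-transcribed and reporter sequences amplified. Labeled, HpaI-digested fragments were quantified by capillary electrophoresis against DMSO.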

[6] = ATG_RORE_CIS: Attagene CIS-FACTORIAL HepG2 Assay for human RAR-related Orphan Receptor Element (RORE) (AID 2282959); conditions: HepG2 Attagene cis-factorial RORE reporter, mRNA; actives raise or lower the signal
Method in brief: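 HepG2 cells carrying transiently transfected cis-regulated reporter units; RORE-driven reporter mRNA quantified 24 h post-dosing by RT-PCR, 6-FAM primer extension, HpaI digestion and capillary electrophoresis. Bidirectional fit versus DMSO.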

[7] = ATG_Sox_CIS: Attagene CIS-FACTORIAL HepG2 Assay for human SRY-box transcription factor (SOX) (AID 2282960); conditions: HepG2 Attagene cis-factorial SOX reporter, mRNA; actives raise or lower the signal
Method in brief: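 HepG2 cells transiently transfected with multiple cis-regulated reporter units, then dosed for 24 h. Reporter mRNA quantified by RT-PCR, fluorescent labelling, HpaI digestion and capillary electrophoresis; bidirectional fit versus DMSO.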

[8] = molecular target: Transcription factor Sp1 (Homo sapiens) (UniProt P08047); test: ATG_Sp1_CIS: Attagene CIS-FACTORIAL HepG2 Assay for human Specificity Protein 1 (Sp1) (AID 2282961); conditions: HepG2 Sp1 cis-reporter transcription, actives raise or lower the signal
Method in brief: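 HepG2 cells transiently transfected with multiplexed cis-regulated reporter constructs, chemical exposure 24 h. Reporter mRNA quantified by RT-PCR with capillary electrophoresis; bidirectional fit relative to DMSO.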

[9] = ATG_SREBP_CIS: Attagene CIS-FACTORIAL HepG2 Assay for human Sterol Regulatory Element Binding (SREBP) (AID 2282962); conditions: HepG2 Attagene cis-factorial SREBP reporter, mRNA; actives raise or lower the signal
Method in brief: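 Twenty-four hours after chemical dosing of transfected HepG2 cultures, reporter RNA was converted to cDNA, amplified, end-labelled with 6-FAM and resolved by capillary electrophoresis. Responses were fitted relative to DMSO.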

[10] = molecular target: Signal transducer and activator of transcription 3 (Homo sapiens) (UniProt P40763); test: ATG_STAT3_CIS: Attagene CIS-FACTORIAL HepG2 Assay for human Signal Transducer and Activator of Transcription 3 (STAT3) (AID 2282963); conditions: HepG2, Attagene cis-factorial STAT3 reporter transcription; actives raise or lower the signal
Method in brief: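 HepG2 cells transiently transfected with cis-element-driven multiple reporter transcription units; after 24 h chemical exposure, reporter mRNA measured by RT-PCR, 6-FAM primer-extension labelling, HpaI digestion and capillary electrophoresis. Bidirectional fitting versus DMSO baseline.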

[11] = ATG_TA_CIS: Attagene CIS-FACTORIAL HepG2 Assay for human TA Basal Promoter (AID 2282964); conditions: HepG2 Attagene CIS-factorial TA basal promoter reporter; actives raise or lower the signal
Method in brief: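 Cis-factorial format in HepG2: reporters report endogenous factors, not chimeric Gal4 fusions. After 24 h treatment, reporter transcripts were measured by RT-PCR-capillary electrophoresis fluorescence, analysed bidirectionally versus DMSO.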

[12] = ATG_TCF_b_cat_CIS: Attagene CIS-FACTORIAL HepG2 Assay for human T-Cell-Factor with beta-catenin (TCF/b-cat) (AID 2282965); conditions: HepG2 TCF/beta-catenin cis-reporter transcription, actives raise or lower the signal
Method in brief: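 HepG2 cells transiently transfected with multiple cis-promoter-regulated reporter transcription units, so endogenous transcription factor activity is measured. Reporter mRNA read 24 hours after dosing by RT-PCR, fluorescent labelling and capillary electrophoresis; bidirectional fitting against DMSO.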

[13] = ATG_TAL_CIS: Attagene CIS-FACTORIAL HepG2 Assay for human TAL Basal Promoter (AID 2282966); conditions: HepG2 Attagene cis-factorial TAL promoter reporter; actives raise or lower the signal;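 further: background control endpoint measuring basal TAL promoter reporter mRNA not a specific factor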
Method in brief: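 Readout: reporter mRNA, fluorescence by CE. System: HepG2, transient multi-reporter transfection, endogenous TF activity. Exposure: 24 h. Analysis: bidirectional, DMSO-normalized; background control.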

[14] = ATG_TGFb_CIS: Attagene CIS-FACTORIAL HepG2 Assay for human Transforming Growth Factor (TGF) (AID 2282967); conditions: HepG2 Attagene CIS TGFb reporter, mRNA transcription; actives raise or lower the signal
Method in brief: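 Multiplexed cis-reporter HepG2 system, 24 h treatment; mRNA induction read by fluorescence after RT-PCR and CE; DMSO negative control, bidirectional curve fitting.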

[15] = ATG_PBREM_CIS: Attagene CIS-FACTORIAL HepG2 Assay for human Phenobarbital-responsive Enhancer Module (PBREM) (AID 2282955); conditions: HepG2 PBREM cis-reporter, Attagene multiplexed transcription; actives raise or lower the signal
Method in brief: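 HepG2 cells transiently transfected with multiple cis-regulated reporter units measure endogenous transcription factor activity; 24 h compound exposure. Reporter mRNA quantified by RT-PCR, fluorescent labelling, HpaI digestion and capillary electrophoresis; bidirectional fit versus DMSO.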

[16] = ATG_PPRE_CIS: Attagene CIS-FACTORIAL HepG2 Assay for human Peroxisome Proliferator-activated Response Element (PPRE) (AID 2282958); conditions: HepG2 PPRE cis-element reporter, Attagene transcription factor profiling; actives raise or lower the signal
Method in brief: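 HepG2 cells are transiently transfected with multiplexed cis-promoter reporter units to report endogenous PPAR activity. After 24 h dosing, reporter mRNA is read by RT-PCR and capillary electrophoresis. Fitting is bidirectional against DMSO.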

[17] = ATG_VDRE_CIS: Attagene CIS-FACTORIAL HepG2 Assay for human Vitamin D Receptor Element (VDRE) (AID 2282968); conditions: HepG2 VDRE cis-reporter transcription, actives raise or lower the signal
Method in brief: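 HepG2 cells transiently transfected with cis-element reporter units, dosed 24 h; reporter mRNA measured by RT-PCR, 6-FAM labeling, HpaI digestion and capillary electrophoresis. Activity fitted bidirectionally against DMSO baseline.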

[18] = molecular target: Nuclear receptor subfamily 1 group I member 3 (Homo sapiens) (UniProt Q14994); test: ATG_CAR_TRANS: Attagene TRANS-FACTORIAL HepG2 Assay for human Constitutive Androstane Receptor (CAR) (AID 2282969; active means hit-call score of the fitted dose curve at least 0.9, where 1 is the maximum;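 further: activators raise reporter mRNA above DMSO so AC50 marks induction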); conditions: HepG2 Attagene TRANS-FACTORIAL CAR reporter
Method in brief: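 HepG2 cells transiently transfected with multiplexed GAL4-UAS reporter units expressing chimeric NR-Gal4 proteins; compound exposure 24 h. Reporter mRNA measured by RT-PCR, 6-FAM labelling, HpaI digestion and capillary electrophoresis; gain-of-signal fitted against DMSO baseline.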

[19] = ATG_MRE_CIS: Attagene CIS-FACTORIAL HepG2 Assay for human Metal Responsive Element (MRE) (AID 2282954); conditions: HepG2 MRE cis-reporter transcription, Attagene multiplex; actives raise or lower the signal
Method in brief: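 HepG2 cells transiently transfected with multiple cis-element reporter units measure endogenous MTF1-driven transcription. After 24 h compound exposure, reporter mRNA is quantified by RT-PCR with 6-FAM labelling, HpaI digestion and capillary electrophoresis; bidirectional fits versus DMSO.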

[20] = molecular target: Estrogen receptor (Homo sapiens) (UniProt P03372); test: ATG_ERa_TRANS: Attagene TRANS-FACTORIAL HepG2 Assay for human Estrogen Receptor alpha (ERa) (AID 2282970; active means hit-call score of the fitted dose curve at least 0.9, where 1 is the maximum); conditions: HepG2 Attagene TRANS ERa GAL4 reporter, mRNA
Method in brief: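 Transactivation via ERa-Gal4 chimera in HepG2; 24 hour incubation; reporter mRNA detected by fluorescence RT-PCR and capillary electrophoresis.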

Measured: AC50

Nuclear receptor subfamily 1 group I member 3 (Homo sapiens), sequence (Q14994 whole entry, looked up, the tested form may be a part): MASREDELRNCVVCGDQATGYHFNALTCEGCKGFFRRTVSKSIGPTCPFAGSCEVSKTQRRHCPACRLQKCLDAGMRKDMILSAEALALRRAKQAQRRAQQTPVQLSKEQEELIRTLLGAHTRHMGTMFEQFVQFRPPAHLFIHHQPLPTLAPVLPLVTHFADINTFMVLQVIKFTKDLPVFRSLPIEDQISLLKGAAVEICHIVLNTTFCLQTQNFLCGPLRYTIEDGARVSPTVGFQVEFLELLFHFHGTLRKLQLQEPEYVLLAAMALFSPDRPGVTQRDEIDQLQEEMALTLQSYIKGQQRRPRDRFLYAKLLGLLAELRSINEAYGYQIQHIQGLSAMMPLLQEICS
Estrogen receptor (Homo sapiens), sequence (P03372 whole entry, looked up, the tested form may be a part): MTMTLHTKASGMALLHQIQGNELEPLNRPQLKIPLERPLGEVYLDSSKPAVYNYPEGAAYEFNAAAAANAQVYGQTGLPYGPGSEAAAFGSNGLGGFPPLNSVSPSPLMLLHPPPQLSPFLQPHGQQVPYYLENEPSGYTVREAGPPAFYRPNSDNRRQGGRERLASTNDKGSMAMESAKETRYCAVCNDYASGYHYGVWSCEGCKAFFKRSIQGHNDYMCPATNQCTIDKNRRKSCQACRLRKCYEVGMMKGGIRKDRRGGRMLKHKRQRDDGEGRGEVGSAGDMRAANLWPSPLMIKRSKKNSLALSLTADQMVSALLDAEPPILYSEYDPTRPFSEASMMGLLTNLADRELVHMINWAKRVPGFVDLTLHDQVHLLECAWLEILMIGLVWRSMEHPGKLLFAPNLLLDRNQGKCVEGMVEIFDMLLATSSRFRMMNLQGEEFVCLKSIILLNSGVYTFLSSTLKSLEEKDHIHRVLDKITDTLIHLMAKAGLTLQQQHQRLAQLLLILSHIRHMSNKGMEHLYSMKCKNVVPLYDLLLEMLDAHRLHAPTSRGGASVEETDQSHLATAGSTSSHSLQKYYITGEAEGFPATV
Heat shock factor protein 1 (Homo sapiens), sequence (Q00613 whole entry, looked up): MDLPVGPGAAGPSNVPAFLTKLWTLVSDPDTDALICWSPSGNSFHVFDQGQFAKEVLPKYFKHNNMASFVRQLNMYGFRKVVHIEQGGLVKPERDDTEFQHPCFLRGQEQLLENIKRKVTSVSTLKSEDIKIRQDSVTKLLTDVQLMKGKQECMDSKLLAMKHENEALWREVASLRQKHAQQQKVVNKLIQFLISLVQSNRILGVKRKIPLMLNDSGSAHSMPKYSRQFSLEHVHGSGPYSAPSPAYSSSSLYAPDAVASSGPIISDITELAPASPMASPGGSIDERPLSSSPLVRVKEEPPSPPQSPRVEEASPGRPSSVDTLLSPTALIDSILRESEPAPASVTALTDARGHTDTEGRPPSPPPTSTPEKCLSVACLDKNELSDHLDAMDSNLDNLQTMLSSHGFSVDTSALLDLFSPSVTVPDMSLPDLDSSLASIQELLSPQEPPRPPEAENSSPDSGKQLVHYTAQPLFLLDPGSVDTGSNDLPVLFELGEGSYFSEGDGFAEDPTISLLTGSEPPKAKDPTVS
Signal transducer and activator of transcription 3 (Homo sapiens), sequence (P40763 whole entry, looked up): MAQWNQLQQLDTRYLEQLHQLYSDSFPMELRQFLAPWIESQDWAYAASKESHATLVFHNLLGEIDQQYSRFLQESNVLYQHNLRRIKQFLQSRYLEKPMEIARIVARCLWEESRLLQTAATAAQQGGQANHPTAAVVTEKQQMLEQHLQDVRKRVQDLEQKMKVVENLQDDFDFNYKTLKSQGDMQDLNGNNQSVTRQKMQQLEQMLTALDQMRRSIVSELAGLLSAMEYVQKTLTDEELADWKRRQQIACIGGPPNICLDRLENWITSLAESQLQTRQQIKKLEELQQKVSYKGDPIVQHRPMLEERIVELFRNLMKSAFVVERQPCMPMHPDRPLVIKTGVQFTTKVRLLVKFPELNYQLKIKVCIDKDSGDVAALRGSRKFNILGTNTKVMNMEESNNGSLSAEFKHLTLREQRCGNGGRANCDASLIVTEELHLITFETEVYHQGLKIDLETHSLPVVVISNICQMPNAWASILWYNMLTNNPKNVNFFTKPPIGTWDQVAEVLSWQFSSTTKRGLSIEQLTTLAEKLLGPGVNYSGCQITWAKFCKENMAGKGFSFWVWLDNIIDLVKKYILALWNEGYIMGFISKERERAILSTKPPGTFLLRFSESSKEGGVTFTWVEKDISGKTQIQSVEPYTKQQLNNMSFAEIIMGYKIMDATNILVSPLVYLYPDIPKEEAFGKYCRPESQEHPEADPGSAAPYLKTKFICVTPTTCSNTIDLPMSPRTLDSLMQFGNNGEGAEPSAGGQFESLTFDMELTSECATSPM
Transcription factor Sp1 (Homo sapiens), sequence (P08047 whole entry, looked up): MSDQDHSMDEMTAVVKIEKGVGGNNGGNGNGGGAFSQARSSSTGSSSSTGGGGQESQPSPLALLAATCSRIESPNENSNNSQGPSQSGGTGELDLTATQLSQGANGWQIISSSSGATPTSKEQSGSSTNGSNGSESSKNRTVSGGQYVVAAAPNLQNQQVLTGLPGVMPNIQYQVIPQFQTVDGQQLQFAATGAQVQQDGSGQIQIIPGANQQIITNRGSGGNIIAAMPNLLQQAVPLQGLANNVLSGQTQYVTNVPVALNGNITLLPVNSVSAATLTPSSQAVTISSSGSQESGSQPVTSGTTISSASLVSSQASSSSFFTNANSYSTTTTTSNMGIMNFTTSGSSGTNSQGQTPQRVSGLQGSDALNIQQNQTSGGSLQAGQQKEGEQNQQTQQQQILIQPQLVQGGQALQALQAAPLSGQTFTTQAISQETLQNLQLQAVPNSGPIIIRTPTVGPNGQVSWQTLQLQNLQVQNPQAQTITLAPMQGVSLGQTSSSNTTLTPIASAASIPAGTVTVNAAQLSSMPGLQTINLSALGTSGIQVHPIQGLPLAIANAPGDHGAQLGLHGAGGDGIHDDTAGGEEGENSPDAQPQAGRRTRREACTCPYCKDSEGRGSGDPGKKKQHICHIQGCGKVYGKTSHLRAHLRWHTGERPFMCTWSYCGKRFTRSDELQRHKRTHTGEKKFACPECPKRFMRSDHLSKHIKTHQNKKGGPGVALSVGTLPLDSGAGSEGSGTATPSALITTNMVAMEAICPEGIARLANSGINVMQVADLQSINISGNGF
Paired box protein Pax-6 (Homo sapiens), sequence (P26367 whole entry, looked up): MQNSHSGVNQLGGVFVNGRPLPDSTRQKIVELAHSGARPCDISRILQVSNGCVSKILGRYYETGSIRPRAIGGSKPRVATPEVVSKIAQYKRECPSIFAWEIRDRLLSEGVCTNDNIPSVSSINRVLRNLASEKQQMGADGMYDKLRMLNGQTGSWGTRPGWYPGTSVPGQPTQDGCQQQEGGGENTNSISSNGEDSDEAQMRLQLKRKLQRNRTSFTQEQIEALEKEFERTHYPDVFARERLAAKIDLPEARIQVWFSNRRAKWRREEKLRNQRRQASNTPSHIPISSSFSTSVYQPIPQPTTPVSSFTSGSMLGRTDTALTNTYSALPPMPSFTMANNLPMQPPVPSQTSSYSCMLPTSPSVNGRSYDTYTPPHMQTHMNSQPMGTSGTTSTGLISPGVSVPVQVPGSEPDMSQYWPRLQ
Hypoxia-inducible factor 1-alpha (Homo sapiens), sequence (Q16665 whole entry, looked up): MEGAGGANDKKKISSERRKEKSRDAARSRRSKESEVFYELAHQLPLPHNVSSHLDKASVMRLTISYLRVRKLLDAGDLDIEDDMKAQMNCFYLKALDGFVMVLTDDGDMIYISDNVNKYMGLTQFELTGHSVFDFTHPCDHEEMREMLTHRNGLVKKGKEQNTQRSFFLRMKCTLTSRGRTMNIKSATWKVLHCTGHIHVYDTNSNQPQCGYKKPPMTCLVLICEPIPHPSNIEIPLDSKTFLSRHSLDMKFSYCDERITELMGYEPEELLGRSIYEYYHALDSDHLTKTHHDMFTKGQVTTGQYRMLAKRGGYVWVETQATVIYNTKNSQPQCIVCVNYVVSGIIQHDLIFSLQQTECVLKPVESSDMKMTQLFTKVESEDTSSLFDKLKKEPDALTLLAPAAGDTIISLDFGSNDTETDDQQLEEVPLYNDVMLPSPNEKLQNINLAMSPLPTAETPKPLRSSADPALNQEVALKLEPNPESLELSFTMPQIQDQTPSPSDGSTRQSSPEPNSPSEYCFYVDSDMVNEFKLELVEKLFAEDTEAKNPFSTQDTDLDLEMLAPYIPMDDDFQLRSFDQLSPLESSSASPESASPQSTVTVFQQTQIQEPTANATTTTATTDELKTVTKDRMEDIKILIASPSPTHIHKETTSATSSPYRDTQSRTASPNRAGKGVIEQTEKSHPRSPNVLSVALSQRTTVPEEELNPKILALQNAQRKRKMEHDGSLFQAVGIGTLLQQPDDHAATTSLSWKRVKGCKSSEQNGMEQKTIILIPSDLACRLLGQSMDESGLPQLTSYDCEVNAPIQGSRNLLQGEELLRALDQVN
Hepatocyte nuclear factor 6 (Homo sapiens), sequence (Q9UBC0 whole entry, looked up, the tested form may be a part): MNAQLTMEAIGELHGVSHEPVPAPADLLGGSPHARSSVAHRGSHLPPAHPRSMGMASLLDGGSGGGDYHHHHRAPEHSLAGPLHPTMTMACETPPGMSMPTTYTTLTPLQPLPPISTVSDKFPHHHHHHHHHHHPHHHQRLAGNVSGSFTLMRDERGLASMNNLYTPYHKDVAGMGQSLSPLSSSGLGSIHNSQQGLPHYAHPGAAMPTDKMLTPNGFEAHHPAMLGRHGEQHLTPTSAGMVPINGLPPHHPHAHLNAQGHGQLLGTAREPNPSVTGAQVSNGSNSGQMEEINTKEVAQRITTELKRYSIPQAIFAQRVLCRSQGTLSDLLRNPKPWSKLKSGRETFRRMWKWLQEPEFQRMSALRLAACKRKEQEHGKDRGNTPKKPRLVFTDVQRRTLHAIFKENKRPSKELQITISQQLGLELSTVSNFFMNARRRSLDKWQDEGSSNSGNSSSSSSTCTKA

CCCCN(CCCC)C(=S)S
inactive: [6] | [8] | [10] | [11] | [13] | [14]
active: [1] 100 µM | [2] 100 µM | [3] 47.9 µM | [4] 100 µM | [5] 25.1 µM | [7] 50.1 µM | [9] 128 µM | [12] 166 µM

O=S(=O)(c1ccc(Cl)cc1)c1cc(Cl)c(Cl)cc1Cl
active: [5] 1.59 µM | [9] 14.5 µM | [17] 2.79 µM
not listed: [3] | [10] | [19] | [20]
inactive: all other assays above

C[C@@H]1O[C@@H](O[C@H]2C[C@@H](O)[C@]3(CO)[C@H]4[C@H](O)C[C@]5(C)[C@@H](C6=CC(=O)OC6)CC[C@]5(O)[C@@H]4CC[C@]3(O)C2)[C@H](O)[C@H](O)[C@H]1O
active: [2] 0.0716 µM | [3] 0.0716 µM | [5] 0.137 µM | [8] 0.0716 µM | [9] 0.0716 µM | [12] 2.31 µM | [13] 0.165 µM
not listed: [1] | [18] | [20]
inactive: all other assays above

[F][Sn]([c]1ccccc1)([c]1ccccc1)[c]1ccccc1
active: [1] 0.327 µM | [3] 0.324 µM | [4] 0.346 µM | [5] 0.466 µM | [6] 0.0319 µM | [7] 0.328 µM | [8] 0.303 µM | [10] 0.597 µM | [11] 0.58 µM | [17] 0.332 µM
inactive: [2] | [9] | [12] | [13] | [14] | [20]

CS(=O)(=O)c1ccc(C(=O)C2C(=O)CCCC2=O)c(Cl)c1COCC(F)(F)F
active: [5] 26.4 µM
not listed: [3] | [17]
inactive: all other assays above

Oc1c(Cl)cc(Cl)cc1Cl
active: [1] 41.6 µM
not listed: [2] | [6] | [11] | [16] | [17] | [20]
inactive: all other assays above

OC[P+](CO)(CO)CO
not listed: [6] | [16] | [17] | [18] | [19] | [20]
inactive: all other assays above

Cc1cccc(OP(=O)(Oc2cccc(C)c2)Oc2cccc(C)c2)c1
active: [5] 1.32 µM | [17] 4.85 µM
not listed: [6] | [18] | [19] | [20]
inactive: all other assays above

NC(=O)CCl
active: [5] 27.2 µM
not listed: [10] | [19]
inactive: all other assays above

CC(C)O.CC(C)O.OCCN(CCO)CCO.OCCN(CCO)CCO.[Ti]
not listed: [3] | [4] | [6] | [16] | [17] | [19] | [20]
inactive: all other assays above

O=C(Cl)OCCOCCOC(=O)Cl
not listed: [3] | [16] | [19] | [20]
inactive: all other assays above

BrCCCCBr
not listed: [15] | [16] | [17] | [18] | [19] | [20]
inactive: all other assays above

OCCN(CCO)CCO
not listed: [3] | [6] | [16] | [17] | [18] | [20]
inactive: all other assays above

O=C(O)COc1cc(Cl)c(Cl)cc1Cl
active: [16] 33.5 µM
not listed: [15] | [18] | [19] | [20]
inactive: all other assays above

O=c1nc(O)n(Cl)c(=O)n1Cl
not listed: [6] | [15] | [16] | [17] | [18] | [19] | [20]
inactive: all other assays above

C=C(C)C(=O)OCC(CC)CCCC (stereo not given)
not listed: [15] | [16] | [18] | [19]
inactive: all other assays above

CCCCOC(C)=O
not listed: [3] | [15] | [17] | [18] | [20]
inactive: all other assays above
